Test results reported in PubChem BioAssay (Tox21).
Results filed as inconclusive are left out. Entries that show only a call come without a potency. Values without a mark were called inactive. Activity calls are given as the source filed them. Calls come from the whole dose curve; as a rule, active = well fitted cell-killing curve with a large enough effect in the repeat runs; inconclusive = weak or mixed curves; inactive = flat fitted curve, though single readings scatter.

Assay: qHTS assay to identify small molecule antagonists of the estrogen receptor beta (ER-beta) signaling pathway - cell viability counter screen (AID 1259382); note: nearly all actives have a fitted effect of over 55% in size
Details: ER-beta-UAS-bla HEK293T viability, CellTiter-Glo luminescence, 16 h; series mostly up to 92.4 µM
Text: U.S. Tox21 Program National Center for Advancing Translational Sciences [NCATS] NIH Chemical Genomics Center [NCGC] U.S. Environmental Protection Agency [EPA] National Institutes of Environmental Health Sciences [NIEHS] National Toxicology Program [NTP] U.S. Food and Drug Administration [FDA] Tox21 Assay Overview: Estrogen receptor (ER), a nuclear hormone receptor, plays an important role in development, metabolic homeostasis and reproduction. Two subtypes of ER, ER-alpha and ER-beta, have similar expression patterns with some uniqueness in both types. Endocrine disrupting chemicals (EDCs) and their interactions with steroid hormone receptors like ER causes disruption of normal endocrine function. To identify the compounds that inhibit ER signaling, an ER-beta-UAS-bla GripTite cell line (Life Technologies, Madison, WI, USA) containing a beta-lactamase reporter gene under the control of an UAS response element was used to screen Tox21 10K compound library. The cytotoxicity of the Tox21 compound library against the ER-beta-bla cell line was tested in parallel by measuring the cell viability using CellTiter-Glo assay in the same wells.
Tox21 Assay Protocol Summary: ER-beta-UAS-bla HEK293T cells were dispensed at 2,000 cells/4 uL of assay medium containing 2% charcoal stripped FBS per well into black wall/clear-bottom 1536-well plates using a Multidrop Combi (ThermoFisher Scientific, Waltham, MA) dispenser. After the assay plates were incubated at a 37C and 5% CO2 for 6 hr, 23 nL of compounds dissolved in DMSO, positive controls or DMSO only was transferred to the assay plate by a Pintool station (Kalypsys, San Diego, CA), followed by addition of 1 uL (1nM as final concentration) of 17-beta-estradiol (E2) in assay medium using a Flying Reagent Dispenser (FRD, Aurora Discovery, San Diego, CA). The plates were incubated at 37C and 5% CO2 for 16 hr. Then 1 uL of LiveBLAzer B/G FRET substrate was added using a Flying Reagent Dispenser, the plates were incubated at room temperature for 2 hours, and fluorescence intensity was measured by an Envision plate reader (PerkinElmer, Shelton, CT). For cell viability readout that measures cytotoxicity, 4 uL/well of CellTiter-Glo reagent was added into the assay plates using a FRD. After 30 min incubation at room temperature, the luminescence intensity in the plates was measured using a ViewLux (PerkinElmer) plate reader.

**Q.** Which Potency does the source give for `C[C@H](N)C(=O)c1ccccc1` here?
**A.** The Potency was “inactive”.

**Q.** Which Potency does the source give for `ClCC1CO1` (stereo not given) here?
**A.** Its Potency is “inactive”.

**Q.** With `O=C(CCl)NCO` as the compound, how does the Potency read?
**A.** Its Potency is “inactive”.

**Q.** With `O=c1[nH]c2ccccc2o1` as the compound, how does the Potency read?
**A.** Its Potency is “inactive”.

**Q.** For `CCOC(=O)C(Cl)Cc1cc(-n2nc(C)n(C(F)F)c2=O)c(F)cc1Cl` (stereo not given), which Potency is on record?
**A.** The Potency was “inactive”.

**Q.** For `Cc1ccc(-c2nc3ccc(C)cn3c2CC(=O)N(C)C)cc1`, which Potency is on record?
**A.** Its Potency is “inactive”.

**Q.** For `C/C(=N\NC(=O)Nc1cc(F)cc(F)c1)c1ncccc1C(=O)O`, which Potency is on record?
**A.** The Potency was “inactive”.

**Q.** For `CCOC1Oc2ccc(OS(C)(=O)=O)cc2C1(C)C` (stereo not given), which Potency is on record?
**A.** The Potency was “inactive”.

**Q.** For `NC(=O)OCCCc1ccccc1`, which Potency is on record?
**A.** The Potency was “inactive”.

**Q.** With `ClCCCCCCCl` as the compound, how does the Potency read?
**A.** The Potency was “inactive”.

**Q.** Which Potency does the source give for `CCOP(=O)(CN(CCO)CCO)OCC` here?
**A.** The Potency was “inactive”.

**Q.** For `COP(=O)(O)OC`, which Potency is on record?
**A.** The Potency was “inactive”.

**Q.** Which Potency does the source give for `Cc1cccc2sc3nncn3c12` here?
**A.** The Potency was “inactive”.

**Q.** For `CS(=O)(=O)c1ccc(C(=O)C2C(=O)CCCC2=O)c(Cl)c1COCC(F)(F)F`, which Potency is on record?
**A.** Its Potency is “inactive”.

**Q.** With `COc1ccc2c(C(=O)c3ccc(Cl)cc3)c(C)n(CC(=O)O)c2c1` as the compound, how does the Potency read?
**A.** Its Potency is “inactive”.

**Q.** Which Potency does the source give for `CC(C)c1ccc(O)cc1` here?
**A.** Its Potency is “inactive”.

**Q.** Which Potency does the source give for `N#CN=C1SCCN1Cc1ccc(Cl)nc1` here?
**A.** Its Potency is “inactive”.

**Q.** With `Oc1ccc(Cc2ccc(O)cc2)cc1` as the compound, how does the Potency read?
**A.** The Potency was “inactive”.

**Q.** With `OCC(Cl)CCl` (stereo not given) as the compound, how does the Potency read?
**A.** Its Potency is “inactive”.

**Q.** Which Potency does the source give for `CC1N=C(N)OC1c1ccccc1` (stereo not given) here?
**A.** The Potency was “inactive”.

**Q.** For `CCOC(=O)C(SP(=S)(OC)OC)c1ccccc1` (stereo not given), which Potency is on record?
**A.** Its Potency is “inactive”.

**Q.** Which Potency does the source give for `CC(=O)CN(CC(C)=O)N=O` here?
**A.** Its Potency is “inactive”.

**Q.** For `CCCCCCCC(=O)Cl`, which Potency is on record?
**A.** The Potency was “inactive”.

**Q.** With `O=C(O)c1c(Cl)ccc2cc(Cl)cnc12` as the compound, how does the Potency read?
**A.** Its Potency is “inactive”.

**Q.** Which activity change, negative = cytotoxicity does the source give for `Clc1cc2c(cc1Cl)Oc1cc(Cl)c(Cl)cc1O2` here?
**A.** Its activity change, negative = cytotoxicity is -1.8% [at 0.349 µM].

**Q.** Which Potency does the source give for `O=c1[nH]oc2c1CCNC2` here?
**A.** Its Potency is “inactive”.

**Q.** For `CCOP(=S)(OCC)Oc1ccc(Cl)cc1Cl`, which Potency is on record?
**A.** The Potency was “inactive”.

**Q.** For `Oc1ccc2c3c1O[C@H]1[C@@H](O)C=C[C@H]4[C@@H](C2)NCC[C@@]341`, which Potency is on record?
**A.** The Potency was “inactive”.

**Q.** Which Potency does the source give for `CC(O)CCl` (stereo not given) here?
**A.** Its Potency is “inactive”.

**Q.** Which Potency does the source give for `CC[C@@H](CO)NC(=O)[C@@H]1C=C2c3cccc4c3c(cn4C)C[C@H]2N(C)C1` here?
**A.** The Potency was “inactive”.

**Q.** With `NNCc1ccccc1` as the compound, how does the Potency read?
**A.** Its Potency is “inactive”.

**Q.** Which Potency does the source give for `CCNP(=S)(OC)O/C(C)=C/C(=O)OC(C)C` (stereo not given) here?
**A.** Its Potency is “inactive”.

**Q.** For `CNC(=O)NC(O)C(Cl)(Cl)Cl` (stereo not given), which Potency is on record?
**A.** The Potency was “inactive”.

**Q.** Which Potency does the source give for `O=[N+]([O-])CCO` here?
**A.** Its Potency is “inactive”.

**Q.** Which Potency does the source give for `CC(C)(C)C(=O)Cl` here?
**A.** Its Potency is “inactive”.

**Q.** For `CNC(=O)O/N=C(/CSC)C(C)(C)C`, which Potency is on record?
**A.** Its Potency is “inactive”.

**Q.** With `CC(C)(C)NC[C@H](O)c1ccc(O)cc1Cl` as the compound, how does the Potency read?
**A.** Its Potency is “inactive”.

**Q.** For `CCCCCCCCSC(=O)Oc1cc(Cl)nnc1-c1ccccc1`, which Potency is on record?
**A.** Its Potency is “inactive”.

**Q.** For `C=CCc1cc(OC)c2c(c1)OCO2`, which Potency is on record?
**A.** Its Potency is “inactive”.

**Q.** Which Potency does the source give for `CC(C)(O)C(Cl)(Cl)Cl` here?
**A.** Its Potency is “inactive”.
